An excerpt weighted towards active compounds, which were near 21% of everything screened.
IL-1B inflam inh = qHTS for Inhibitors of Inflammasome Signaling: IL-1-beta AlphaLISA Primary Screen. THP-1 LPS/ATP IL-1B secretion, AlphaLISA, 16 h; stronger effect = lower value. activity change, % at 57.5 µM. hit rate 4.7% among 360,000; in the data active means activity change below about -50%; inconclusive means mostly about -30% to -49%
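THP-1 cells pretreated 1 hr with compounds (up to 57.5 uM final), then stimulated with LPS (250 ng/mL final) plus ATP (1.25 mM final); secreted IL-1B measured by AlphaLISA after 16 hr, decreased signal indicating inhibition.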
ELG1 DNA repair = qHTS screen for small molecules that inhibit ELG1-dependent DNA repair in human embryonic kidney (HEK293T) cells expressing luciferase-tagged ELG1 | Potency, µM (doses to about 46.1 µM), usual class: inhibitors | HEK293T ELG1-luciferase reporter, luminescence, 16 h; DNA damage induced by 5-fluorouridine | hit rate 2.3% among 330,000; further: nearly all actives have a fitted effect of over 55% in size
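Luminescence from the luciferase reporter, measured 30 min after ONE-Glo reagent at room temperature, was the read-out. Beforehand, 2,000 cells per well were exposed for 16 hr at 37 °C to 5-fluorouridine together with compound or vehicle.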
DT40 TDP1 no CPT = qHTS for Inhibitors of human tyrosyl-DNA phosphodiesterase 1 (TDP1): qHTS in cells in absence of CPT | DT40 Tdp1-/- hTDP1 cells, no CPT, ATP luminescence, 48 h | Potency, µM (doses to about 46.2 µM), hits mostly inhibitors | hit rate 15% among 420,000 | AID 686978, 2013; further: nearly all actives have a fitted effect of over 55% in size
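DT40 Tdp1-/-;hTDP1 cells, no CPT (DMSO vehicle only), 400 cells/well; compounds pin-transferred; ≥48 hr, 37 °C; CellTiter-Glo 30 min RT dark, luminescence read.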
Gal4-VP16 FLuc = VP16 counterscreen qHTS for inhibitors of ROR gamma transcriptional activity; Potency, µM (top dose mostly 53.6 µM), hits mostly inhibitors; AID 2546, 2010; Drosophila S2 Gal4-VP16 UAS-luciferase, luminescence, 20 h; hit rate 3.5% among 310,000;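 further: Gal4-VP16 expression switched on by copper sulfate through the metallothionein promoter; nearly all actives have a fitted effect of over 50% in size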
DT40 TDP1 CPT = qHTS for Inhibitors of human tyrosyl-DNA phosphodiesterase 1 (TDP1): qHTS in cells in presence of CPT; chicken DT40 Tdp1-/-;hTDP1 cells + 20 nM CPT, ATP luminescence, 48 h; Potency, µM (highest dose often 46.2 µM), most hits filed as inhibitors; hit rate 12% among 420,000; further: nearly all actives have a fitted effect of over 55% in size
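Chicken DT40 Tdp1-/- cells stably complemented with human TDP1 were seeded at 400 cells/well in medium containing 20 nM camptothecin, exposed to pin-transferred compounds, and grown at 37 °C for at least 48 hr. Viability was read as ATP luminescence.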
RORgamma inh = qHTS for inhibitors of ROR gamma transcriptional activity; Nuclear receptor ROR-gamma (Mus musculus), P51450; Drosophila S2 Gal4-RORgamma UAS-luciferase reporter, 20 h; Potency, µM (top dose mostly 53.6 µM), usual class: inhibitors; hit rate 5.4% among 310,000; further: nearly all actives have a fitted effect of over 60% in size
Target sequence (P51450 whole entry, looked up, the tested form may be a part): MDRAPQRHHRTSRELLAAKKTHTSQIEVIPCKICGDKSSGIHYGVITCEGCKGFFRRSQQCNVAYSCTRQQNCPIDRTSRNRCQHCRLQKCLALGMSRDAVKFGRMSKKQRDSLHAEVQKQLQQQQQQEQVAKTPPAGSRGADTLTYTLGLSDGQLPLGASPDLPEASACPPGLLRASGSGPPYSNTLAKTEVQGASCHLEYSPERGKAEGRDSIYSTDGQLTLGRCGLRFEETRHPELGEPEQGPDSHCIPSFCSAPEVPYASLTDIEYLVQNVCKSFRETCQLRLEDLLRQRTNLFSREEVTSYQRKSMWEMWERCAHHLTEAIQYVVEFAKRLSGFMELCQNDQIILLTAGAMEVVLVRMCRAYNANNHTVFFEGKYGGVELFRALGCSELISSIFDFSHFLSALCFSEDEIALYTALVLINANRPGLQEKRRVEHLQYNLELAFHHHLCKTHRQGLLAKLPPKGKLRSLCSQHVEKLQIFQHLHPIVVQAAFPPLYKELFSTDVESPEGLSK
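A Gal4/UAS one-hybrid system in insect cells: metallothionein-promoter Gal4–ROR gamma fusion plus Photinus luciferase reporter. Copper sulfate 700 uM final, 20 hr ambient incubation, luminescent detection after 10 min with reagent.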
A number is an active result; - = inactive; ? = inconclusive; . = no result shown; [ ] = another dose, or the depositor's remark. Unless noted, the call rests on the fitted dose curve; in most records, active means well fitted curve in the direction sought with a large enough effect; inconclusive means small, poorly fitted or top-dose-only effect, or another doubt; inactive means no such curve, though single readings can be large; an effect the other way counts as inactive or inconclusive.

SMILES | IL-1B inflam inh | ELG1 DNA repair | DT40 TDP1 no CPT | Gal4-VP16 FLuc | DT40 TDP1 CPT | RORgamma inh
O=C(NN=C1CCCC1)c1sc2ccccc2c1Cl | - | ? | - | ? | - | 11.2µM
O=C(Oc1ccc(F)cc1)c1cccnc1 | - | - | - | - | - | -
O=C(c1ccc(S(=O)(=O)Cc2ccccc2F)c([N+](=O)[O-])c1)N1CCCCCC1 | -79 | - | 23µM | - | ? | -
O=C(COc1ccc2ccccc2c1CN1CCOCC1)N1CCc2ccccc21 | -74 | ? | ? | - | ? | -
O=C(Nc1nc2ccccc2s1)c1ccc2sc([C@H]3C[C@H](O)[C@@H](CO)O3)nc2c1 | - | . | 16µM | . | 16µM | .
COc1cc(OC)cc(-c2nnc(Nc3nc4c(F)cccc4s3)o2)c1 | - | - | ? | 1.6µM | 21µM | 0.71µM
CC(CCc1ccc(O)cc1)NCc1ccc(Br)cc1 (stereo unspecified) | - | - | 16.4µM | - | 11.6µM | ?
CCOc1cccc2sc(N3CCN(C(=O)c4ccc5c(c4)CCCC5)CC3)nc12 | . | . | 13µM | . | 18µM | .
NC(=O)c1ccc(NC(=O)C#Cc2ccccc2)cc1 | -101.0 | ? | 8.2µM | ? | ? | ?
CC(C)C(NS(C)(=O)=O)c1nnc2n1CCN(Cc1ccnc3ccccc13)CC2 (stereo unspecified) | . | . | - | . | ? | .
NC(=O)SCC(=O)Nc1ccc(Cl)c(Cl)c1 | -103 | - | 23µM | ? | 9.2µM | ?
C[C@H](NC(=O)c1ncn2c1C(=O)NC[C@H]2C)c1ccccc1 | - | . | - | . | - | .
COc1ccc(NC(=O)C2Cc3c(-c4cccc(F)c4)ccnc3O2)cn1 (stereo unspecified) | - | . | 16µM | . | ? | .
CC(=O)c1ccc(OC(=O)Cc2cccc3ccccc23)cc1 | - | - | - | - | - | -
Cc1cccc(-n2nnc3c(=O)n(CC(=O)Nc4cc(C)on4)cnc32)c1 | - | - | - | - | - | -
Cc1ccc(-c2ccc(SCC(=O)c3ccccc3)nn2)cc1 | - | ? | ? | - | - | -
C=CCNC(=O)[C@H]1N2C(=O)c3ccccc3C2SC1(C)C (stereo partly specified) | - | - | - | - | - | -
C=CCC(O)c1ccccc1 (stereo unspecified) | . | . | . | - | . | -
CC1CCN(C(=O)CSC2=NS(=O)(=O)c3cc(F)ccc3N2)CC1 | - | ? | - | . | - | .
Cc1cccc(NC(=O)CN2CCN(CC(=O)Nc3ccc(-c4ccccc4)cc3)CC2)c1C | - | ? | ? | - | ? | ?
CC1CN(S(=O)(=O)c2cccc(C(=O)NCCC3=CCCCC3)c2)CC(C)O1 (stereo unspecified) | - | - | 21µM | . | 12µM | .
O=C(NCCc1ccc(Cl)cc1)c1ccc2c(c1)N(Cc1ccccc1)CCS2 | . | . | ? | . | 16.4µM | .
Cc1cc(-c2ccccc2)nc(N/N=C/c2ccc(O)cc2)n1 | -100 | - | ? | . | 12µM | .
Cc1ccc(C(O)c2ncc(-c3cccc(C(F)(F)F)c3)[nH]2)cc1F (stereo unspecified) | - | . | 13µM | . | 26µM | .
Cc1cnc(C(=O)OCC(=O)N2C(C)CCCC2C)cn1 (stereo unspecified) | - | - | - | . | - | .
O=C(NC1CCCCCCC1)c1ccccc1-c1ccccc1 | - | - | ? | - | ? | -
O=C(NC1CCCC1)C(c1ccccc1)n1c(-c2ccc3c(c2)CCO3)nc2ccccc21 (stereo unspecified) | - | . | ? | . | ? | .
O=C(CCS(=O)(=O)c1cc(Br)cc2c1N(C(=O)C1CC1)CC2)Nc1ccc(F)cc1 | . | . | - | . | - | .

Screening results deposited in PubChem by National Center for Advancing Translational Sciences (NCATS).
